# Source: PubChem BioAssay
# PI4K2A block: PI4K2A (human) kinase inhibition; 0.13% of 420,000 active; activity change, negative = inhibition, % at 76.9 µM; Q9BTU6; AID 1346378; purified PI4K2A, ADP-Glo luminescence, 1 h; active compounds read low; in the data active = activity change below about -50%; inconclusive = mostly about -30% to -49%;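 note: -100% = wells without enzyme as full effect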
#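 PI4K2A activity was measured by ADP-Glo luminescence: enzyme (4 ug/mL stock) and phosphatidylinositol (1.2 mM stock) in Tris pH 7.5/MgCl2/EGTA/Triton X-100 buffer were reacted with ATP (300 microM stock) for one hour at ambient temperature.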
# USP1-UAF1 inh: inhibitors of human USP1/UAF1 deubiquitinase; O94782; recombinant USP1/UAF1, Ub-Rhodamine cleavage fluorescence; Potency, µM (highest dose often 57.1 µM), for inactives: top-dose activity change, negative = inhibition, usual class: inhibitors; 0.23% of 390,000 active; AID 743255; note: potency is the fitted concentration of half-maximal effect; % is set by controls: 0 for no effect and ±100 for the full control effect; nearly all actives have a fitted effect of over 60% in size
#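 Step one: compound is pinned into 1nM USP1/UAF1 in HEPES pH 7.8 buffer with TCEP. Step two: 15 min room-temperature incubation. Step three: Ub-Rho (150nM final) starts cleavage, tracked by fluorescence over six one-minute reads.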
# PGK inhibitor: inhibitors of T. brucei phosphoglycerate kinase | P07378 | PGK/GAPDH coupled, Kinase-Glo luminescence, 60 min | 0.043% of 380,000 active | Potency, µM (highest dose often 57.5 µM), inactives show top-dose activity change, negative = inhibition, hits mostly inhibitors; note: potency is the fitted concentration of half-maximal effect; % is set by controls: 0 for no effect and ±100 for the full control effect; nearly all actives have a fitted effect of over 60% in size
#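 Recombinant glycosomal PGK reaction used 1,3-bisphosphoglycerate generated in-well by GAPDH (100nM final) in 100mM TEA pH 7.6, 5mM MgCl2, 0.01% Tween-20. After 60 minutes at room temperature, ATP was read by Kinase-Glo Plus luminescence end-point.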
# GLS inhibitor: inhibitors of human glutaminase (GLS). O94925. GLS enzymatic activity, qHTS titration. Potency, µM (top dose mostly 45.5 µM), without a hit: at the highest dose activity change, negative = inhibition, most hits filed as inhibitors. 0.21% of 410,000 active. AID 624170; note: potency is the fitted concentration of half-maximal effect; % is set by controls: 0 for no effect and ±100 for the full control effect
#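 Human kidney-isoform GLS in 45 mM KH2PO4 pH 8.2, 0.02% Tween-20, with compound, started with 1mM L-Glutamine (added stock). Glutamate oxidase/HRP/Amplex red coupled fluorescence read at start and after 30 min at RT.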
# GLS hit conf: glutaminase (human) inhibition, hit confirmation | shares compounds with GLS inhibitor | biochemical glutaminase enzyme inhibition assay | Potency, µM (highest dose often 46.1 µM), without a hit: at the highest dose activity change, negative = inhibition, hits mostly inhibitors | 35 tested, under 10 active; calls by dose curve
# GLS HRP counter: coupled enzyme interference in glutaminase inhibitor counterscreen. shares compounds with GLS inhibitor. HRP/glutamate oxidase coupled Amplex Red fluorescence counterscreen. activity change, negative = inhibition, % at 46.1 µM. 35 tested, under 10 active. AID 624262
# GLS HEK tox: counter-screen for glutaminase inhibitors: HEK-293 cytotoxicity; activity change, negative = cytotoxicity, % at 46.1 µM; 35 tested, under 10 active; shares compounds with GLS inhibitor; HEK-293 viability, CellTiter-Glo luminescence, 24 h; AID 624264
# * = called active by the depositor; ? = inconclusive; . = no result shown. Only some compounds are listed: those with a hit (about 0.53% of all), similar ones and a draw of the others. Unless noted, calls come from the whole dose curve; as a rule, active = well fitted curve in the direction sought with a large enough effect; inconclusive = small, poorly fitted or top-dose-only effect, or another doubt; inactive = no such curve, though single readings can be large; an effect the other way counts as inactive or inconclusive.
SMILES,PI4K2A block,USP1-UAF1 inh,PGK inhibitor,GLS inhibitor,GLS hit conf,GLS HRP counter,GLS HEK tox
CC1(C)CCC(=O)c2ccccc21,-0.9,5.6%,-3.8%,-3.1%,.,.,.
Cc1ccc(C)n1-c1cc([N+](=O)[O-])ccc1-n1ccnc1,-4.8,-24.9%,-9.8%,-6.2%,.,.,.
O=C1CC2(CCCC2)CC(=O)N1,-2.7,.,.,.,.,.,.
C#CC1(OC(C)=O)CCC2C3CCC4=CC(OC(C)=O)CCC4C3CCC21C (stereo unspecified),.,.,.,-5.0%,.,.,.
CCOC(=O)CC(NS(=O)(=O)c1ccc2[nH]cc(C(=O)O)c(=O)c2c1)c1ccc(OCC)c(OC)c1 (stereo unspecified),-4.5,15.2%,?,15.8µM*,20.6µM*,6.3,-0.9
COc1ccc(S(=O)(=O)Nc2cccc3ccc(O)cc23)cc1,3.2,-15.8%,-0.1%,11.2µM*,-2.5%,?,?
COc1cccc(-c2nc3c(C#N)c[nH]n3c2NC2CCC(C)CC2)c1 (stereo unspecified),0.1,-30.2%,1.4%,?,.,.,.
COc1ccc(S(=O)(=O)Nc2c(O)ccc3ccccc23)cc1OC,-4.5,-20.7%,-3.3%,?,-6.7%,?,-9.8
